Sampled rows, rich in hits. Any-hit rate of the full collection: about 0.97%.
MBNL1-CUG inh: MBNL1-poly(CUG) RNA binding inhibition | TR-FRET MBNL1-His/biotin-(CUG)12 binding, 665/545 ratio | Potency, µM (highest dose often 57.5 µM), for inactives: top-dose activity change, negative = inhibition, most hits filed as inhibitors | 0.036% of 280,000 active | AID 2675; active = well fitted inhibition curve with a large enough effect in the signal ratio, with a control signal flat, not every such curve was filed as active; inconclusive = small, poorly fitted or top-dose-only effect, or effect the other way, or a change in a side signal; inactive = no such curve, though single readings can be large or run the other way; the % refers to the signal ratio; also: potency is read from the fitted curve at half-maximal effect; % is scaled to controls: 0 for no effect and ±100 for the full control effect
Target sequence (Q9NR56 whole entry, looked up): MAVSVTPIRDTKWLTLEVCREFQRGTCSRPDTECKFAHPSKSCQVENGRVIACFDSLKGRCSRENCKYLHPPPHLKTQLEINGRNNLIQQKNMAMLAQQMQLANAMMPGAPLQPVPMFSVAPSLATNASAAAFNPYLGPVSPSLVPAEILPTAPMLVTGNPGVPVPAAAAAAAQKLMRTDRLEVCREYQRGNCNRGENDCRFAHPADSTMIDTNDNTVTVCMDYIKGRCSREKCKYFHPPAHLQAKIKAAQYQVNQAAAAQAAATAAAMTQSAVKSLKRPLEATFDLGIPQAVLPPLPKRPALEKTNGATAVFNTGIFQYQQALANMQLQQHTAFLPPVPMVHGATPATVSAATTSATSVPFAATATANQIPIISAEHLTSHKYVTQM
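Compounds (final 92 nM to 58 uM) are added to His-tagged MBNL1 and biotin-(CUG)12, then terbium anti-His antibody and streptavidin-XL665 (5 nM final). After 60 min at room temperature, the 665/545 nm ratio is read.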
Epigenetic derep: derepresses silenced GFP reporter in murine cells; murine LDR cells, GFP reporter derepression, 30 h; Potency, µM (highest dose often 53.9 µM), inactives show top-dose GFP activation, hits mostly activators; 0.2% of 280,000 active; AID 1865; also: potency is read from the fitted curve at half-maximal effect; % of control where 0% means no effect; nearly all actives have a fitted effect of over 60% in size
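In this reporter-derepression format, murine cells bearing a silenced integrated CMV-GFP locus incubate with test compound (30 h, 37 C), then are washed and imaged; fluorescent objects of 20–120 um count as induced cells.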
uPA surface inh: blocks generation of uPA at the cell surface. cell surface uPA generation assay, qHTS. Potency, µM (highest dose often 38.3 µM), for inactives: at the top dose activity change, negative = inhibition, hits mostly inhibitors. 0.31% of 330,000 active. AID 540303; active = well fitted inhibition curve with a large enough effect; inconclusive = small, poorly fitted or top-dose-only effect; inactive = no such curve, though single readings can be large or run the other way; tested in mouse RAW 264.7 cells; also: potency is read from the fitted curve at half-maximal effect; % is scaled to controls: 0 for no effect and ±100 for the full control effect; nearly all actives have a fitted effect of over 55% in size
Akt phos inh: blocks phosphorylation of Akt; 0.32% of 360,000 active; activity change, % for hits at 50 µM; AID 651550; Neuro2A IGF-stimulated pAkt S473 HTRF, 20 min; stronger effect = lower value; in the data active = activity change below about -80%; inconclusive = mostly about -51% to -80%; also: % is scaled to controls: 0 for no effect and ±100 for the full control effect
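Neuro2A cells in DMEM with 0.5% FBS, overnight at 37 deg C, given compound at single 50 µM final, then IGF (6 nM final) for 20 min at 37 deg C. Lysed; phospho-Akt Ser473 by HTRF after 24 h, 665/615 ratio.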
CCT modulator: cytosolic chaperonin activity modulation; purified chaperonin ATPase assay, HTRF ADP detection, 30 min; activity change, % (concentration not given with the values), hits read low; 0.3% of 360,000 active; in the data active = activity change below about -30%; also: % is scaled to controls: 0 for no effect and ±100 for the full control effect
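TRiC (40 or 20 nM final, by batch activity) in 30 mM Tris pH 7.4, 100 mM KCl, 5 mM MgCl2, 1 mM DTT was treated with compound at 76 uM single dose, then 10 uM ATP, 30 min at 37 °C. ADP was read by HTRF Transcreener.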
Mm-Cpn inhibitor: M. maripaludis TRiC chaperonin inhibition | purified Mm-Cpn ATPase, ADP Transcreener TR-FRET | 0.031% of 330,000 active | AID 504842 | Potency, µM (highest dose often 76.9 µM), inactives show at the highest dose activity, negative = inhibition, usual class: inhibitors; also: potency is read from the fitted curve at half-maximal effect; % is scaled to controls: 0 for no effect and ±100 for the full control effect; nearly all actives have a fitted effect of over 80% in size
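Quantitative HTS used 25 nM Mm-CPN and 10 uM ATP in magnesium/KCl Tris buffer, pH 7.4, with 1 mM DTT. Hydrolysis ran 30 min at 37°C; ADP was read by HTRF.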
* hit, by the source's call; i = inactive; ? = inconclusive; nt = no result shown; ! = a repeat was not active. Unless noted, calls follow the shape of the dose curve; as a rule, active = well fitted curve in the direction sought with a large enough effect; inconclusive = small, poorly fitted or top-dose-only effect, or another doubt; inactive = no such curve, though single readings can be large; an effect the other way counts as inactive or inconclusive.

SMILES	MBNL1-CUG inh	Epigenetic derep	uPA surface inh	Akt phos inh	CCT modulator	Mm-Cpn inhibitor
C/C=C(\C)C(=O)N[C@@H](c1ccccc1)[C@@H](O)C(=O)O[C@H]1C[C@@]2(O)[C@@H](OC(=O)c3ccccc3)C3[C@](C)(C(=O)[C@H](OC(C)=O)C(=C1C)C2(C)C)[C@@H](O)C[C@H]1OC[C@@]31OC(C)=O (stereo partly drawn)	-6%	nt	-63%	i	-1	-1%
NCC(CC(=O)O)c1ccc(Cl)cc1 (stereo not drawn)	-9%	0%	0%	-108%*	0	1%
CCOC(=O)CC1c2ccccc2-n2nncc2CN1C (stereo not drawn)	nt	nt	4%	i	-86*	nt
COc1ccc(CNCCc2ccc3c(c2)OCO3)cc1Br	-11%	nt	-11%	i	-4	-1%
COC(=O)C1=C(c2ccc3ccccc3c2)C[C@@H]2CC[C@H]1N2C(=O)NCc1ccc(F)cc1	nt	nt	?	i	-2	-1%
O=c1ccc2cc(OC3OC(CO)C(O)C(O)C3O)c(O)cc2o1 (stereo not drawn)	nt	-1%	nt	nt	nt	nt
COC(=O)[C@@H]1C[C@H]2CC[C@H](O)C[C@H]2N1CC1CC1	nt	-1%	nt	nt	nt	nt
CC(C)n1c(=O)c(C=Nc2ccc(Cl)cc2)c(O)n(Cc2ccco2)c1=O	-7%	1%	nt	nt	nt	?
CN(CCc1ccccc1)C(=O)c1ccc(NC(=O)Cc2ccc([N+](=O)[O-])cc2)cc1	nt	nt	?	i	2	0%
CCOC(=O)c1ncc2[nH]c3ccc(OCc4ccccc4)cc3c2c1COC	nt	1%	nt	nt	nt	nt
O=C(c1cc(F)ccc1F)C1CCCN(CCCc2ccccc2)C1 (stereo not drawn)	0%	-3%	2%	i	-30*	-4%
CN1CCC23c4c5ccc(O)c4O[C@@H]2[C@H](O)C=CC3C1C5 (stereo partly drawn)	nt	nt	12%	i	-45*	0%
CN1CCc2nc3ccc(F)cc3c(C(N)=O)c2C1	-3%	0%	6%	-99%*	0	0%
C/C(=N\NC(=O)c1cc(-c2cccnc2)nc2ccccc12)c1ccc(O)cc1O	nt	0%	11µM*	i	-10	1%
CC[C@H](C)[C@H](NC(=O)[C@H](CCCN=C(N)N)NC(=O)[C@H](CCCN=C(N)N)NC(=O)[C@H](CC(C)C)NC(=O)[C@H](Cc1ccccc1)NC(=O)CNC(=O)CNC(=O)[C@@H](N)Cc1ccc(O)cc1)C(=O)O	nt	0%	nt	nt	nt	nt
COC(=O)c1cc(=O)n(Cc2ccco2)c(=Nc2ccc(F)c(Cl)c2)s1	-3%	0%	10µM*	i	0	0%
O=C(c1ccc2c(Cl)c3c(nc2c1)CCCC3)N1CCC(N2CCCCC2)CC1	17%	4%	10µM*	i	2	-1%
C[C@H](NC(=O)[C@@H](N)Cc1ccc(O)cc1)C(=O)N[C@@H](Cc1ccccc1)C(=O)NCC(=O)N[C@@H](Cc1ccc(O)cc1)C(=O)N1CCC[C@H]1C(=O)N[C@@H](CO)C(N)=O	nt	0%	nt	nt	nt	nt
Fc1ccc(C[n+]2c(-c3ccccc3)cc(-c3ccccc3)cc2-c2ccccc2)cc1	nt	nt	8.9µM*	i	0	2%
CC(=O)[O][Hg][c]1ccccc1	nt	4%	nt	nt	nt	nt
CN(C1=C(NC(=O)c2ccccc2)C(=O)c2ccccc2C1=O)C1CCS(=O)(=O)C1 (stereo not drawn)	nt	0%	10µM*	i	-2	-2%
N#CC1=C(N)Oc2c(c(=O)sc3ccccc23)C1c1cccnc1 (stereo not drawn)	-4%	1%	-12%	i	-43*	-5%
C[C@@H]1C[C@@H]([C@H](O)CC2CC(=O)NC(=O)C2)C(=O)[C@@H](C)C1	nt	?	0.5µM*	i	-1	0%
C#CCOS(=O)OC1CCCCC1Oc1ccc(C(C)(C)C)cc1 (stereo not drawn)	nt	2%	nt	nt	nt	nt
O=C1CN=C(c2ccccc2)c2c(sc3c2CCCC3)N1	-12%	nt	4.5µM*	i	2	-1%
